Screens deposited in PubChem BioAssay by The Scripps Research Institute Molecular Screening Center.
DAX1 inh-1: blocks DAX1 repression of SF-1 activated StAR promoter. HEK293T StAR-luciferase reporter, SF-1/DAX-1 repression relief. inhibition, % at 6.8 µM. hit rate 1.1% among 370,000. AID 652010;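 active means inhibition above the mean over all tested compounds plus 3 SD, cut at about 3.6% in these data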;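 further: higher inhibition means more luminescence from relief of DAX-1 repression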
DAX1 inh-2: inhibits human nuclear receptor DAX1. P51843. HEK293 Gal4-DAX1 luciferase reporter, luminescence. inhibition, % at 6.75 µM. hit rate 0.99% among 340,000. AID 504766;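 active means inhibition above the mean over all tested compounds plus 3 SD, cut at about 4.2% in these data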;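 further: inhibition shows as a rise in luminescence from relieved DAX1 repression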
Target sequence (P51843 207-470 limits assumed): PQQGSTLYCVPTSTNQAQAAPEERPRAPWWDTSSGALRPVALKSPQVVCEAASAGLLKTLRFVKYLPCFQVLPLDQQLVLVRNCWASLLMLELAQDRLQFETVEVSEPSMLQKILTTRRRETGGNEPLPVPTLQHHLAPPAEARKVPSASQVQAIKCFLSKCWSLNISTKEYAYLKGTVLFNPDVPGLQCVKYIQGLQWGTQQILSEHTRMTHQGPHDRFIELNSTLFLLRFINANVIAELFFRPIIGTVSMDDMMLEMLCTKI
SMARCA2 act: increases SMARCA2 function in MMTV reporter cells. MG213 cells, MMTV-luciferase reporter, dexamethasone, overnight. activation, % at 9.1 µM. hit rate 1% among 370,000. AID 652017; in the data active means activation above about 7.8%
ssDAF-12 act: activates DAF-12 receptor from parasite S. stercoralis; HEK293 ssDAF-12/GRIP1 lit1-tk-luc reporter, luminescence; % of 3 µM dafachronic acid response; activation, % at 6.8 µM; hit rate 1% among 370,000;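 active means activation above the mean over all tested compounds plus 3 SD, cut at about 0.9% in these data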
hcDAF12 agonist: activators of H. contortus DAF-12 nuclear receptor. HEK293 hcDAF-12 lit1-tk-luc reporter, luminescence; 0% DMSO, 100% Δ7-dafachronic acid. activation, % at 6.8 µM. hit rate 1.4% among 370,000. AID 652067;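 active means activation above the mean of all tested compounds plus 3 SD, cut at about 5.5% in these data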
hgDAF-12 ag: hgDAF-12 agonism, primary luciferase screen | activation, % at 6.8 µM | hit rate 1.8% among 370,000 | HEK293 GAL4-hgDAF12 UAS-luciferase reporter, agonist luminescence; normalized to butyrate control;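 active means activation above a cutoff set at the mean of all screened compounds plus 3 SD, cut at about 10% in these data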
Numbers stand for hits; 0 = inactive; - = no result shown. The list is not random: actives were taken first. Their share in the collection is about 4.8%.

SMILES	DAX1 inh-1	DAX1 inh-2	SMARCA2 act	ssDAF-12 act	hcDAF12 agonist	hgDAF-12 ag
CC(=O)c1cccc(NC(=O)c2sc3nc4n(c(=O)c3c2C)CCCCC4)c1	0	0	0	0	0	0
CC1=C(C(=O)NCCCOC(C)C)C2(CCC(C)CC2)OC1=O (stereo not given)	0	0	0	1.0	0	0
O=S(=O)(c1ccccc1F)N1CCC(c2nc3ccccc3o2)CC1	0	-	0	0	0	0
O=C(NNc1nc2c(F)cccc2s1)c1ccccc1	0	10.2	0	0	0	0
O=C(Cc1ccc(Br)cc1)N1CCOCC1	0	0	0	0.9	0	0
CCOc1ccccc1C(=O)N[C@H](C(=O)Nc1nc2c(s1)CCCC2)C(C)C	0	0	0	4.1	0	0
Cc1ccc(NC(=O)C2CC2c2ccccc2)c([N+](=O)[O-])c1 (stereo not given)	0	6.0	0	0	0	0
COc1ccc(OCc2cc(C(=O)N(C)Cc3cc(C)no3)no2)c(Cl)c1	0	0	0	0	0	12
COc1ccc(/[N+]([O-])=C/c2ccoc2)cc1	0	0	0	0	0	11
CCOC(=O)C1(Cc2ccccc2)CCN(Cc2ccc(C)cc2)CC1	0	-	0	0	0	0
OC1=C(O)c2nc3cc(F)ccc3nc21	0	-	0	0	0	0
c1ccc(-c2nnc3n2N=C(c2ccc4c(c2)OCO4)CS3)nc1	0	0	0	0	0	0
O=C(CNc1ccccc1)Nc1ccc(F)cc1	0	0	0	0.9	0	10.9
Oc1ccc(Cl)cc1-c1cc(-c2ccccc2)n[nH]1	0	0	0	0	5.7	10.9
Cc1[nH]n(-c2ccccc2)c(=O)c1N=Nc1ccccc1	0	0	0	0	6.0	0
CN(CC(=O)Nc1ccccc1Cl)C(=O)COC(=O)c1ccc(Cl)nc1	0	0	0	0	0	0
COc1ccc(C(C(=O)N(C)C2CCCC2)N(Cc2ccc(F)cc2)C(=O)c2cc(C)on2)cc1OC (stereo not given)	0	-	0	0	0	0
CCN(CC)C(CNC(=O)CSc1nnnn1-c1ccc(C)c(C)c1)c1ccco1 (stereo not given)	0	0	0	0	0	0
CC1CCC(NC(=O)c2ccc(S(C)(=O)=O)cc2)CC1 (stereo not given)	0	0	0	6.4	0	0
CN(C)c1cccc(NC(=O)c2cccc3ccccc23)c1	0	0	0	1.2	6.5	0
Cc1ccc(-n2ncc3c(SCc4ccccc4)ncnc32)cc1	0	0	0	0	6.5	12
COc1ccc2nc(NC(=O)CN3CCOCC3)sc2c1	0	0	0	0	0	11.4
CCOC(=O)c1cc(C)sc1/N=C/C1C(=O)CC(C)(C)CC1=O	0	0	0	0	0	0
O=C(N/N=C/c1c[nH]c2ccccc12)c1ccccc1	0	6.1	0	0	0	0
CCNC(=O)NC(=O)COC(=O)c1ccccc1SCC(=O)NC(=O)NCC	3.9	0	0	2.3	7.9	12
SMILES	DAX1 inh-1	DAX1 inh-2	SMARCA2 act	ssDAF-12 act	hcDAF12 agonist	hgDAF-12 ag
Cc1ccc2ncccc2c1	0	0	0	0	0	0
O=C1NC[C@H](CCCCN2C[C@H](Cc3ccccc3)N(CC3CCCCC3)C(=O)C2=O)N(CCC2CCCCC2)C1=O	0	-	0	1.4	0	0
O=S(=O)(CC1NCc2cc(F)ccc21)NCc1ccccc1 (stereo not given)	0	-	0	0	0	0
Cc1ccc(C(=O)OCc2nc3ccccc3s2)o1	0	0	0	0	5.8	0
COCCOC(=O)c1nccnc1C(=O)Nc1ccc(S(=O)(=O)N2CCOCC2)cc1	0	-	0	0	0	0
COC(=O)c1ccc2[nH]c(C)cc(=O)c2c1	0	0	0	0	0	0
COc1ccc(-n2ncc3c(=O)n(CC(C)=O)cnc32)cc1	0	0	0	0	0	0
COC(=O)c1cccc(C(=O)N2CCCC(C(=O)c3cccc(OC(C)C)c3)C2)c1 (stereo not given)	0	0	0	0	5.8	0
CC(C)CN(CC(C)C)c1nnc(N)s1	0	5.9	0	0	0	0
O=c1[nH]c2ccccc2c2ccc(Cl)cc12	0	0	0	0	0	0
COc1cccc(CC2(CO)CCCN(C(=O)c3cc[n+]([O-])cc3)C2)c1 (stereo not given)	0	5.1	0	0	0	0
COC(=O)[C@H]1C[C@@]2(C#N)c3ccccc3N(C(=O)OC(C)(C)C)[C@H]2N1C(=O)OC(C)(C)C	0	-	0	0	0	0
CC(C)(C)C(=O)CSc1nnc(SCc2cccc3ccccc23)s1	0	-	0	0	0	0
COc1ccc(/C=C2\SC(=Nc3ccccc3OC)NC2=O)cc1	0	4.3	0	0	0	0
O=S1(=O)c2ccc(Br)cc2OC[C@H](c2ccccc2)N1Cc1ccccc1	0	-	0	0	0	0
OC[C@H]1O[C@H](OCc2ccccc2)[C@H](O[C@@H]2OC[C@@H](O)[C@H](O)[C@H]2O)[C@@H](O)[C@@H]1O	0	6.3	0	0	0	0
COCCCNc1oc(/C=C/c2ccccc2)nc1C#N	0	0	0	0	0	11.7
CCCCNC(=O)c1ccc2nc(CC)c(N(CC)CCN(C)C)n2c1	0	-	0	0.9	0	0
CCNC(=O)c1ccc(NC(=O)CC2SC(N3CCCC3)=NC2=O)cc1 (stereo not given)	0	0	0	1.1	0	0
C[C@@H]1C[C@@H]2O[C@H]2CCCCC(=O)Cc2cc(O)cc(O)c2C(=O)O1	0	-	0	0	0	0
Cc1ccc(/C=N/n2nnnc2N)o1	0	0	0	0	0	0
O=C(NC(=S)N1CCN(c2nc(-c3ccccc3)cs2)CC1)c1cncc(Br)c1	0	0	9.8	0	0	0
Cc1ccccc1C1c2[nH]c3ccccc3c2C[C@H]2C(=O)N(C3CC3)CC(=O)N12 (stereo not given in full)	0	0	0	0	6.4	0
Fc1ccc(NC2CCC23CCC(c2ccccc2)CC3)cc1C(F)(F)F (stereo not given)	-	-	-	0	0	0
CCOC(=O)c1c(C)[nH]c(C(=O)COC(=O)c2ccncc2)c1C	0	0	0	0	0	0
SMILES	DAX1 inh-1	DAX1 inh-2	SMARCA2 act	ssDAF-12 act	hcDAF12 agonist	hgDAF-12 ag
CCOc1ccc(NC(=O)c2ccc(NC(=O)c3ccc(NC(N)=O)cc3)cc2)cc1	0	-	0	0	0	0
c1ccc2nc3c(nc2c1)OCC1CCCCN31 (stereo not given)	0	0	0	0	6.2	0
FC(F)(F)c1ccc2nc(CNc3nc(N4CCOCC4)nc4c3ncn4-c3ccsc3)[nH]c2c1	-	-	-	0	0	0
O=C(CSc1n[nH]c(-c2ccncc2)n1)NC1CCS(=O)(=O)C1 (stereo not given)	0	0	0	0	0	0
C/C(=N\NC(=O)c1cc2ccccc2cc1O)c1ccc2c(c1)OCO2	0	0	0	0	0	0
Cc1ccnc(NC(=O)CCC(=O)c2cccs2)c1	4.0	0	0	0	0	0
